Reference: the supplement of paper PMC11732987, “Enantioselective OTUD7B fragment discovery through chemoproteomics screening and high-throughput optimisation” (Communications Chemistry, 2025)

Key:
Assay in all cases: log2 ratio of Biotin-Ahx-Ub-VS probe labelling (fragment/DMSO); higher = less target engagement (more negative = stronger competition), active = hit call of the paper (q ≤ 0.05, log2 ratio ≤ -1)
Settings in all cases: compound concentration: 200 uM; treatment time: 3 h
[1] = target: USP16 (UniProt Q9Y5T5)
Method in brief: (§1)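 Global-median-normalised Spectronaut label-free quantities were compared by unpaired t-test, and values are average log2 ratios of fragment over vehicle. Only proteins with ≥2 unique peptides were used. HEK293T lysate (495 µg per sample) was treated in triplicate with fragment at 200 µM or vehicle for 3 h and then with Biotin-Ahx-Ub-VS at 0.5 µM final for 1 h. Labelled DUBs were then NeutrAvidin-enriched, digested with LysC and trypsin, and run by diaPASEF LC-MS/MS.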

[2] = target: T1, USP19 (UniProt O94966)
T1 sequence (whole entry): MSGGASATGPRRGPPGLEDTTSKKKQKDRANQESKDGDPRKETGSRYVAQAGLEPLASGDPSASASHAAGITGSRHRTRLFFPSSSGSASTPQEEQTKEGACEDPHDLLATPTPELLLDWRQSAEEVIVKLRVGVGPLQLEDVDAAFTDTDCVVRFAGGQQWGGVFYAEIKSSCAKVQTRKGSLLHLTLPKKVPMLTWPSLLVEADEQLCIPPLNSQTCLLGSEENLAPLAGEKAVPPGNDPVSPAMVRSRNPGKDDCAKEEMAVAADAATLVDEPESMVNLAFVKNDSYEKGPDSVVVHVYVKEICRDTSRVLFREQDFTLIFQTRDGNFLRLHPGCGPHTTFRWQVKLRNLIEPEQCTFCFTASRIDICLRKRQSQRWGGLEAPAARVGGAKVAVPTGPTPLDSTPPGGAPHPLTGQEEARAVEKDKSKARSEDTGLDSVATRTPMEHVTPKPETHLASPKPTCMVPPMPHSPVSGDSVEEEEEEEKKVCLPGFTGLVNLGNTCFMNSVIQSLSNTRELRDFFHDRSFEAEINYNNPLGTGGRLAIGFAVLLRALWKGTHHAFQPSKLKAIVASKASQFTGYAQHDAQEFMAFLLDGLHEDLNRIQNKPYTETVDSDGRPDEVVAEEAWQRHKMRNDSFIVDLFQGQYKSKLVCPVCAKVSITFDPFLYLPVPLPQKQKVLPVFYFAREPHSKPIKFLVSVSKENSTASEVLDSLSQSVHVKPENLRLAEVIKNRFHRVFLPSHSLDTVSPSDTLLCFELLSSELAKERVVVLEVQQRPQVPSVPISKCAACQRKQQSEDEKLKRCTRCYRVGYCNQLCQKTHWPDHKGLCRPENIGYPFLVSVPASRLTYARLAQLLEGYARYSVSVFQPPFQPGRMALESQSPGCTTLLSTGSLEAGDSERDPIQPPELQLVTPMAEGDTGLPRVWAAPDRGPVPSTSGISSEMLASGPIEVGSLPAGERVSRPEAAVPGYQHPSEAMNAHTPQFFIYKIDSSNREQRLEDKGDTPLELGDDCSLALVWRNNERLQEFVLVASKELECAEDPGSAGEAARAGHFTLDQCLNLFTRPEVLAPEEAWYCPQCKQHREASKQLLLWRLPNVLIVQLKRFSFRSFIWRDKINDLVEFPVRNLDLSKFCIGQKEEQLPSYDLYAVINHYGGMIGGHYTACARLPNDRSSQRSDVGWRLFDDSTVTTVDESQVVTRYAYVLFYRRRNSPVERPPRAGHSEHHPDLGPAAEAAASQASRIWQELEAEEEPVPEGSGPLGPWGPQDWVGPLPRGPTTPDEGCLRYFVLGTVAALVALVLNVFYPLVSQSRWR
Method in brief: as §1

[3] = target: USP24 (UniProt Q9UPU5)
Method in brief: as §1

[4] = target: T2, USP25 (UniProt Q9UHP3)
T2 sequence (whole entry): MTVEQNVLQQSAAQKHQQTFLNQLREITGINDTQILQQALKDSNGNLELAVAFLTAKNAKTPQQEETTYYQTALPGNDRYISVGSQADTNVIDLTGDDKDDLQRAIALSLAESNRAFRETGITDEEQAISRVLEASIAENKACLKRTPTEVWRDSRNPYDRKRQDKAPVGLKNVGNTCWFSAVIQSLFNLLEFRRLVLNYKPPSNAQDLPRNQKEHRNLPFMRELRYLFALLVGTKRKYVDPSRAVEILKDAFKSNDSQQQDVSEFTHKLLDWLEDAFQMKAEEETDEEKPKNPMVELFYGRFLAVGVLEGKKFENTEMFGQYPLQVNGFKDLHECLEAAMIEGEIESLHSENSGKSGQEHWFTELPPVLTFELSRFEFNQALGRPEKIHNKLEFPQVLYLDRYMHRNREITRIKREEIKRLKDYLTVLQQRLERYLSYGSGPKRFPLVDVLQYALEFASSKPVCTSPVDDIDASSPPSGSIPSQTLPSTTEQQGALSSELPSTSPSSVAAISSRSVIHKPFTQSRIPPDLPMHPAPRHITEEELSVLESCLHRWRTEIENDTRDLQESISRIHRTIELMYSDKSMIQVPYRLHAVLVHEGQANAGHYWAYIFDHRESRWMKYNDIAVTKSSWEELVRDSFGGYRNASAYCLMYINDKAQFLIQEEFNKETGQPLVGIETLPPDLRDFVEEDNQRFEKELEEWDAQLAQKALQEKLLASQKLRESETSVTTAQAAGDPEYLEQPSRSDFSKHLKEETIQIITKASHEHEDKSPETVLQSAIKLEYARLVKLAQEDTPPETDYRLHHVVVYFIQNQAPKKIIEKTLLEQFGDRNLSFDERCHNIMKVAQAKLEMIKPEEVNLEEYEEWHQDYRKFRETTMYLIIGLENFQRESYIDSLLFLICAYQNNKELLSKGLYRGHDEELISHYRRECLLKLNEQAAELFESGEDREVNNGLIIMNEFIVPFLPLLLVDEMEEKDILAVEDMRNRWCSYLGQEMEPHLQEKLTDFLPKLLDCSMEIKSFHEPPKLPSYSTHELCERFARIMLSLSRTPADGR
Method in brief: as §1

[5] = target: T3, USP28 (UniProt Q96RU2)
T3 sequence (whole entry): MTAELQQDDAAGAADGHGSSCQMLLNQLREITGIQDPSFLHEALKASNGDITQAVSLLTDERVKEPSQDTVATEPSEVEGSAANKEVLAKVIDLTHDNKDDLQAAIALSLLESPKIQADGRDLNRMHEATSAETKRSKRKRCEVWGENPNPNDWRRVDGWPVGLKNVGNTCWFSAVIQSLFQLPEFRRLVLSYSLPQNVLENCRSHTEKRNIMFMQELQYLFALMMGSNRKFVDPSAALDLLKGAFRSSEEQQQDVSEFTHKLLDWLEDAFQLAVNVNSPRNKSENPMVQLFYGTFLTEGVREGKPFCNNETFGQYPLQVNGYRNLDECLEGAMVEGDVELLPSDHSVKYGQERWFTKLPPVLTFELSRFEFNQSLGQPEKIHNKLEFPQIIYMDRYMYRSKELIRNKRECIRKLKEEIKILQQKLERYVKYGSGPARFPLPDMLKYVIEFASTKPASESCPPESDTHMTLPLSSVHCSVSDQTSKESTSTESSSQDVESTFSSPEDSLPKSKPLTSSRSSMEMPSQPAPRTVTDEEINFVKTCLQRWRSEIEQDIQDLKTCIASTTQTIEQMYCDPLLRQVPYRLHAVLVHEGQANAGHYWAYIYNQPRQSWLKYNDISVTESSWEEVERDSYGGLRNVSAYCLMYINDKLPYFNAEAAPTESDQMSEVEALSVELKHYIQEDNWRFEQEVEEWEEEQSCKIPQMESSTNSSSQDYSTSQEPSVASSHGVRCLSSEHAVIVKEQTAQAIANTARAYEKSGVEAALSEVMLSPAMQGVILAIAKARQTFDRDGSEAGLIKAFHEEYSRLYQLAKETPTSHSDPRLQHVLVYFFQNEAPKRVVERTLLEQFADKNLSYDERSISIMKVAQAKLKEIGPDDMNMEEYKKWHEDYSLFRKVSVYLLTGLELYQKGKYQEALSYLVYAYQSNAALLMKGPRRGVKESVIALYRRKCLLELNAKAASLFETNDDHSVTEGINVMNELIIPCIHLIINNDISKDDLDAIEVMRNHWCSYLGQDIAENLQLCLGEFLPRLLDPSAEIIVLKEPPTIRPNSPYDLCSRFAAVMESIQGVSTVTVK
Method in brief: as §1

Measured: log2 ratio of Biotin-Ahx-Ub-VS probe labelling

Sequence of USP16 (Q9Y5T5 whole entry, looked up, the tested form may be a part): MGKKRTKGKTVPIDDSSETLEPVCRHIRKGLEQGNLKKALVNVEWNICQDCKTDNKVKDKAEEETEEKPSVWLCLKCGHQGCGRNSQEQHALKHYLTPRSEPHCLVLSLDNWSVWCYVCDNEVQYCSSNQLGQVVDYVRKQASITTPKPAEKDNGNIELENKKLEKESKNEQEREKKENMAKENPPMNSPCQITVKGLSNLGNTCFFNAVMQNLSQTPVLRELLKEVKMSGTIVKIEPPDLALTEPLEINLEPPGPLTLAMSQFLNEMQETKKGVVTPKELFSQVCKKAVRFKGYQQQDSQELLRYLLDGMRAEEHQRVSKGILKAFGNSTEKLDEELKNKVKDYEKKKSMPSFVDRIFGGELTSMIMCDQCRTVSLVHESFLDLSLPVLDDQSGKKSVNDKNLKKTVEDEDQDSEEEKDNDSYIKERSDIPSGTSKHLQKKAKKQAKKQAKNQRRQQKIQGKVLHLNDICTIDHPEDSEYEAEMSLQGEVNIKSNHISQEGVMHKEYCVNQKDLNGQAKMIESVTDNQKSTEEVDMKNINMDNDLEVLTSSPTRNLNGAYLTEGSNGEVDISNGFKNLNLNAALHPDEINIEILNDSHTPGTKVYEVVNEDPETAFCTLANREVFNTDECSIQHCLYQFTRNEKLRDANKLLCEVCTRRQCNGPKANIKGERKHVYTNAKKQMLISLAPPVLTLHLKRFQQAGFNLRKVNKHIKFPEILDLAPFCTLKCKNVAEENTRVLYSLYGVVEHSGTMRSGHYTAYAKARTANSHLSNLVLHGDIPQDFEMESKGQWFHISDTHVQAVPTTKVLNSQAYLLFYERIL
Sequence of USP24 (Q9UPU5 whole entry): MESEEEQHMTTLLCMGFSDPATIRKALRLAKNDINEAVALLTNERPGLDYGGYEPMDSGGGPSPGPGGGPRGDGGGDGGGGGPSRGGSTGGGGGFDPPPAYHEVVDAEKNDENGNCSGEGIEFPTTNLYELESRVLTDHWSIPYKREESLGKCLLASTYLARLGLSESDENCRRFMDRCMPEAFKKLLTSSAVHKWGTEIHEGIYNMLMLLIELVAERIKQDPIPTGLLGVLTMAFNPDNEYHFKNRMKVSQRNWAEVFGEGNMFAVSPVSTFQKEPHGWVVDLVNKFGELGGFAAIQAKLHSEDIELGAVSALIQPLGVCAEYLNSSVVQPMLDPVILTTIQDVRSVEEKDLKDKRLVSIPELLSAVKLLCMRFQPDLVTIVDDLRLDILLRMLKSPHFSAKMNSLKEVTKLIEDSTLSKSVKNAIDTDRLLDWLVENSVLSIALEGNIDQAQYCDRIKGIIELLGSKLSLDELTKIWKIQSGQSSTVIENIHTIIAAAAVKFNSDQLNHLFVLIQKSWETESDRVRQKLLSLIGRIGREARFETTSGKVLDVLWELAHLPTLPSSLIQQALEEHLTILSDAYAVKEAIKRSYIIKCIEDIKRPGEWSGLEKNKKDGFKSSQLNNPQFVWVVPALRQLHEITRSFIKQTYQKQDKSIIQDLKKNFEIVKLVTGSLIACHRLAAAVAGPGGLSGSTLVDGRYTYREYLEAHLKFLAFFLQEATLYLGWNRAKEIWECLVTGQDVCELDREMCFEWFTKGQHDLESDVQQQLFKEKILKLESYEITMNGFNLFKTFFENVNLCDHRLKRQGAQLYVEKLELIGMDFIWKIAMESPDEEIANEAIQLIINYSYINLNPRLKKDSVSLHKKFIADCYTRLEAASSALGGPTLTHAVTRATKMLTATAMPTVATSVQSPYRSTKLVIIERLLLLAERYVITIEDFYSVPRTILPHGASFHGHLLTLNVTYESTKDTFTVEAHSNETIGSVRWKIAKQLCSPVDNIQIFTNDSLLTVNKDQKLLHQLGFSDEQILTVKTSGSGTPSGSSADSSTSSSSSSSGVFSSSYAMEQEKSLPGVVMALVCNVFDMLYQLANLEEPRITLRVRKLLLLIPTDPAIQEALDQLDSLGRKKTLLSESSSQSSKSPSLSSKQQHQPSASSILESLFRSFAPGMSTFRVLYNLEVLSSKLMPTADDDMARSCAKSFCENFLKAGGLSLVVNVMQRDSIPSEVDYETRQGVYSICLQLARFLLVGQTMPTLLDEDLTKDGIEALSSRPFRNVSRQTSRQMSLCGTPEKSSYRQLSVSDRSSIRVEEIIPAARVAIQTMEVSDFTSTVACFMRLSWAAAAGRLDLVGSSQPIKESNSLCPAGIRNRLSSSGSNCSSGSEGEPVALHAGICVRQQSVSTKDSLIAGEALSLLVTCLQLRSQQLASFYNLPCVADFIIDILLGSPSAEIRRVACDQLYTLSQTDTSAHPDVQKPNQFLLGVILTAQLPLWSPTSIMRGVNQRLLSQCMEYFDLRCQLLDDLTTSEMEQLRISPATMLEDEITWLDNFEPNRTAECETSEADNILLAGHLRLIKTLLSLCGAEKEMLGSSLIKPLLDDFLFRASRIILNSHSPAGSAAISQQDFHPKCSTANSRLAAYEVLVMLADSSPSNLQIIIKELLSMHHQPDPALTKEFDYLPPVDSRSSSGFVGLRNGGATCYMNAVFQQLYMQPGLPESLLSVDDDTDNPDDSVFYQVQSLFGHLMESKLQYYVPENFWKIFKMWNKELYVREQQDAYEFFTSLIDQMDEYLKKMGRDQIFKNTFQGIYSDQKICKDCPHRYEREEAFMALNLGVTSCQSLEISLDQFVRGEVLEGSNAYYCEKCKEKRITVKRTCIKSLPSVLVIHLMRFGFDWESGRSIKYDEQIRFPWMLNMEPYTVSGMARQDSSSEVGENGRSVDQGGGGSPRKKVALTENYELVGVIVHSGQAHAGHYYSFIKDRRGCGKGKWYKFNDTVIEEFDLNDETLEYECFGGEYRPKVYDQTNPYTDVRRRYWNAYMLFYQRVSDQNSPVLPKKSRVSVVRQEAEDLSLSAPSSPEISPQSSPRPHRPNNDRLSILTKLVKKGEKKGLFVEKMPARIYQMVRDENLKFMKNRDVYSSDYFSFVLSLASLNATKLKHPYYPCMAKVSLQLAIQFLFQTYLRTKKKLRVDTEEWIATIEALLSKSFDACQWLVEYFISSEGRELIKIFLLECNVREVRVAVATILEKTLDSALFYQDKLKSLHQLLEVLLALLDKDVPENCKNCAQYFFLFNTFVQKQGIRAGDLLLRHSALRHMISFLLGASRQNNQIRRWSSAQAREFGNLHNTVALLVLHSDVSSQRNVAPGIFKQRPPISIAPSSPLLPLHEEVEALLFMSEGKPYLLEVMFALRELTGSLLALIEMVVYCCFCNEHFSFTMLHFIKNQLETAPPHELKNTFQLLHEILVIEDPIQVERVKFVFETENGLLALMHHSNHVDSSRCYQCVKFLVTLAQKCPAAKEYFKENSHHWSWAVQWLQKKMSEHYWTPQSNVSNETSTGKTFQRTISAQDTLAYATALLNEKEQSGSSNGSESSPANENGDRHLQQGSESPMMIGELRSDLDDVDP

Cl.Cn1cnc2cc(CNC(=O)CCl)ccc21
inactive: [1] -0.459 | [2] -0.154 | [3] -0.0163 | [4] -0.177 | [5] -0.154
